Compound activity as filed in PubChem.
PostGolgi ctrl: inhibits growth of the yeast control strain; inhibition, % at 10 µM; efflux-deficient yeast background strain, growth absorbance A615, 16 h; actives 5% (n = 98,000); AID 738
MT1-MMP txn act: activates MT1-MMP transcription; HT1080 MT1-MMP promoter luciferase reporter, luminescence, overnight; stronger effect = higher value; activation factor at 10 µM; actives 0.16% (n = 86,000); AID 750;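 active = activation factor of at least 2 for MT1-MMP transcription at 10 µM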
PostGolgi yeast: growth inhibition of a yeast mutant, post-Golgi transport screen. post-Golgi transport phenotypic cell assay. inhibition, % at 10 µM. actives 0.9% (n = 98,000);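 also: yeast cells grown in 1536-well plates; yeast grown about 18 h at 30C before absorbance read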
Measles CPE: protection of cells from measles virus. protection (pct of control), % at 4 µM. Measles virus-infected cells, CPE protection, absorbance. actives 1.5% (n = 140,000); in the data active = protection mostly above about 24%, no sharp cut-off; inactive = mostly below about 26%
Hits are given with their value; 0 = inactive; - = no result shown. Compounds with a hit are over-represented: about 5.3% of the library has one in this group of screens. Rule as the data show it, unless noted: active = inhibition above about 30%; inactive = the rest.

SMILES	PostGolgi ctrl	MT1-MMP txn act	PostGolgi yeast	Measles CPE
C/C(=N\O)C(=O)NCCCNCCCN(C)C	0	0	0	49
O=c1c2ccccc2n(Cc2ccc(Cl)cc2)c(=O)n1Cc1ccco1	75	0	0	0
O=C(NC1CCCCC1)c1sc(=S)n2c1[nH]c(=O)c1ccccc12	56	0	0	0
CCOc1cc(CNCc2ccncc2)cc(Cl)c1OC	-	-	-	0
Cc1ccc(Cl)cc1N1CCN(C(=O)C2CCN(S(=O)(=O)c3c(C)nn(C)c3C)CC2)CC1	41	0	0	0
O=S(=O)(NCC(c1cccnc1)N1CCN(c2ccc(F)cc2)CC1)c1cccs1 (configuration not stated)	55	0	78	0
CC1c2[nH]c3ccccc3c2CCN1C(=O)Nc1ccccc1 (configuration not stated)	-	0	-	0
COC(=O)[C@@]1(Cc2ccc(OC)cc2)[C@H]2c3cc(C(=O)N4CCCC4)n(CCc4c[nH]c5cc(F)ccc45)c3C[C@H]2CN1C(=O)c1ccccc1	-	0	-	-
CCOC(=O)c1ccccc1NC1c2ccccc2C(=O)N1c1cc(C)ccn1 (configuration not stated)	55	-	0	0
CCOc1ccc(NC(=O)CCn2c(=O)[nH]c3ccsc3c2=O)cc1	0	0	0	0
O=C1CNCc2[nH]c3ccccc3c2N1c1ccccc1	32	0	0	0
NC(N)=NC(N)=Nc1ccc(SC(F)(F)F)cc1	-	-	-	24
Cc1ccc(N(C(=O)Cn2nnc(-c3ccc(F)cc3)n2)C(CC(C)C)C(=O)NCC2CCCO2)cc1 (configuration not stated)	0	-	0	0
O=C(NCCc1csc(-c2ccccc2)n1)c1ccc(Br)o1	34.5	-	0	0
Cc1nn(Cc2ccc(F)cc2)c2sc(C(=O)Nc3nccs3)cc12	-	-	-	0
Cc1cc(Cl)ccc1Oc1cccc(C(=O)/C(C#N)=C/N(C)C)c1	65	0	0	0
O=[N+]([O-])c1cc(/C=N/n2c(-c3cccnc3)n[nH]c2=S)ccc1Cl	-	-	-	28.6
NC1=NC2(CCCCC2)N=C(Nc2ccc(Br)cc2)N1	-	-	-	0
CCCCN(CC)CCCNC(=S)Nc1ccc2nc3n(c(=O)c2c1)CCCCC3	-	-	-	0
Cc1ccc(C(=O)N2CCN(C3c4cccc5cccc(c45)C3NS(=O)(=O)c3ccccc3)CC2)cc1 (configuration not stated)	0	0	0	55
CC1CCN(C(=O)c2ccc(-n3cnnn3)cc2)CC1	-	0	-	40
CC(=O)OC(C#CCN1CCOCC1)c1ccccc1 (configuration not stated)	0	-	0	46
c1ccc(-c2ccc(-c3nc(-c4ccncc4)no3)cc2)cc1	0	-	0	0
CCn1c(=O)c2c(O)cc(=O)oc2c2ccccc21	0	-	32	0
O=c1cc(O)c2c(=O)n(-c3ccccc3)c3ccccc3c2o1	0	0	0	0
SMILES	PostGolgi ctrl	MT1-MMP txn act	PostGolgi yeast	Measles CPE
Clc1ccc(Nc2ccc(-n3ccnc3)nn2)cc1Cl	34	-	0	0
COCCN1C(=O)c2oc3ccccc3c(=O)c2C1c1cccc(O)c1 (configuration not stated)	32	0	0	0
COC(=O)C1=C(C)NC(=O)C1(NC(=O)CN1CCCC1=O)C(F)(F)F (configuration not stated)	0	0	0	41
N#CCCN1CCN(S(=O)(=O)c2ccc(S(=O)(=O)NC3CCCC3)cc2)CC1	0	0	0	40
CCC(=O)OCCNc1cc(Sc2nc3ccccc3s2)c2nonc2c1[N+](=O)[O-]	98	0	94	0
O=C1C2C3C=CC(C3)C2C(=O)N1c1ncn[nH]1 (configuration not stated)	35.2	0	0	0
COc1cc(C=O)c(Br)cc1OC1CCCC1	34	-	0	0
N#CCc1c(C#N)c(N)nc(N2CCN(c3ccc(F)cc3)CC2)c1C#N	47	0	0	0
COc1ccccc1-c1noc(-c2cccs2)n1	32	0	0	0
COc1ccccc1OCCCCCc1c(C)n[nH]c1C	0	0	0	0
O=C1c2ccccc2C(=O)N1Cc1ccco1	0	0	0	0
CC1CC(=O)C2=C(C1)Nc1ncnn1C2c1ccccc1 (configuration not stated)	48	0	0	0
COc1ccc(-c2cc(C(F)(F)F)nc(N3CCOCC3)n2)cc1	0	0	0	0
CC(C)(C)c1cnnn1-c1ccc(-c2csc(N)n2)cc1	46	0	0	0
CCOC(=O)c1c(C)oc2cc(Br)c(O)c(Br)c12	52	0	0	0
Clc1ccc(-c2n[nH]c3c2CCC3)cc1Cl	69	0	101	0
CCC(=O)N1CCc2cc(S(=O)(=O)N3CCc4ccccc4C3)ccc21	0	-	0	28
CCCCn1c(SCC(=O)NC(C)CC)nc2ccc(N3CCOCC3)cc2c1=O (configuration not stated)	0	-	0	0
O=C1OC(/C=C/c2ccc(Cl)cc2Cl)=NC/1=C\c1cccs1	-	-	-	0
C=CCN1C(=NC(=O)CC)SC2CS(=O)(=O)CC21 (configuration not stated)	0	0	0	0
CN(C)C(=O)c1cc(Cl)ccc1Sc1cc(Cl)ccc1Cl	56	-	0	0
COc1cccc(C(=O)NC(=S)Nc2ccc(N(C)C)cc2)c1	-	-	-	0
COCCCn1c(N)c(-c2nc3ccccc3n2C)c2nc3ccccc3nc21	73	0	0	0
CC1(C)NC(=O)N(CCOCCOc2c(Cl)cc(Cl)cc2Cl)C1=O	0	0	0	0
CC1(C)N=C(N)NC(Nc2ccccc2)=N1	0	0	0	0
SMILES	PostGolgi ctrl	MT1-MMP txn act	PostGolgi yeast	Measles CPE
O=S(=O)(NCC(c1cccnc1)N1CCOCC1)c1cccs1 (configuration not stated)	-	0	-	0
CC1(C)CC(=O)C2=C(C1)OC(N)=C([N+](=O)[O-])C2c1cccs1 (configuration not stated)	-	-	-	0
Cc1cc(NC(=O)CCSc2nc(-c3ccco3)cc(C(F)(F)F)n2)no1	0	-	0	0
CCOc1ccc(NC(=O)CN(C)CC(=O)Nc2ccccc2C#N)cc1OCC	0	0	0	0
O=C(CNC(=O)c1cccs1)NCC(=O)OCc1ccc(Cl)cc1Cl	0	-	0	0
CC(C(=O)NC1CCCC1)N(C(=O)c1ccc(-c2ccccc2)[nH]1)c1ccccc1F (configuration not stated)	0	-	0	0
CCCCn1c(SCC(=O)NCc2ccccc2)nc2ccc(N3CCOCC3)cc2c1=O	35	0	0	0
Cc1ccc(Nc2nnc(SCC(=O)Nc3cccc(S(=O)(=O)NC4=NCCCCC4)c3)s2)cc1	-	-	-	0
CC(=O)C1=C(C)Nc2ncnn2C1c1ccc(Cl)cc1 (configuration not stated)	0	0	0	0
Cc1nnc(SCC(=O)OC2CC(C)CCC2C(C)C)[nH]c1=O (configuration not stated)	0	0	0	0
COc1cccc(/C=C/C(=O)Nc2ccc(OC)nc2)c1	-	-	-	0
N#CCc1c(C#N)c(N)nc(N2CCN(Cc3ccc4c(c3)OCO4)CC2)c1C#N	0	-	0	0
O=C(Nc1nccs1)c1ccc(S(=O)(=O)NCC2CCCCC2)cc1	41	0	0	0
